{
  "source": "PubChem BioAssay (EPA / NIEHS)",
  "note": "Several values for one entry are separate records, joined by “and”; a condition that tells them apart may be missing. Identical values can stand only once. Inconclusive results are not listed. Activity calls are given as the source filed them. Rule for the calls: active = hit-call score of the fitted dose curve at least 0.9, where 1 is the maximum; inconclusive = response in the unintended direction; inactive = score below 0.9.",
  "data": [
    {"test_system": "frog Estrogen Receptor (ER), gene 398734", "assay": "ATG_frER1_XSP2: Attagene TRANS-FACTORIAL Multi-Species (XSP2) HepG2 Assay for frog Estrogen Receptor (ER) (AID 2283821);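 note: hits raise reporter mRNA above DMSO baseline so potency means agonist or activator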", "description": "ATG_XSP2_multi-species_TRANS is a cell-based, multiplexed assay created by modifying the existing Attagene TRANS-FACTORIAL system to include a panel of nuclear receptors from some or all the following species: human (Homo sapiens), mouse (Mus musculus), frog (Xenopus laevis), zebrafish (Danio rerio), chicken (Gallus gallus), and turtle (Chrysemys picta). The ECOTOX-FACTORIAL format uses HepG2, a human liver cell line, with measurements taken at 24 hours after chemical dosing in a 24-well plate. Xsp2 included 3 nM 6-alpha-fluorotestosterone and 1.5 nM norgestrel to stimulate the androgen receptor.ATG_frER1_XSP2 is one of 29 assay components measured or calculated from the ATG_XSP2_multi-species_TRANS assay. It is designed to make measurements of mRNA induction, a form of inducible reporter, as detected with fluorescence intensity signals by Reverse transcription polymerase chain reaction (RT-PCR) and Capillary electrophoresis technology.The assay endpoint ATG_frER1_XSP2 was analyzed in the positive analysis fitting direction relative to DMSO as the negative control and baseline of activity. Using a type of inducible reporter, measures of mRNA for gain-of-signal activity can be used to understand the reporter gene at the transcription factor-level as they relate to the gene ER. Furthermore, this assay endpoint can be referred to as a primary readout, because this assay has produced multiple assay endpoints where this one serves a reporter gene function. To generalize the intended target to other relatable targets, this assay endpoint is annotated to the nuclear receptor intended target family, where the subfamily is steroidal.\nHuman liver HepG2 cells are transiently transfected with multiple reporter transcription units (MRTUs) in 6-well plates using FuGene 6 reagent (Roche; 3 ml FuGene/1 mg DNA). The MRTU constructs are regulated by a cis-regulating element (promoter). […] A major difference between the CIS and TRANS system is that in CIS activities of endogenous TFs are measured, whereas the TRANS assay evaluates changes in activities of exogenous, chimeric NR-Gal4 proteins. […] At the end of 24 hour incubation, total RNA was isolated using TriZol reagent (Invitrogen). The isolated RNA is then reverse-transcribed using oligo(dT) primer and Mo-MLV reverse transcriptase (Invitrogen) with DNAse I (Ambion) treatment for 30 min. The one-tenth of the produced cDNA was amplified by PCR using Taq DNA polymerase (Invitrogen) and two reporter sequence-specific primers. The PCR products were fluorescently labeled by primer extension with 6-arboxyfluorescein (6-FAM) 5'-labeled reporter sequence-specific primer (2 min at 95 C, 20 s at 68 C and 10 min at 72 C) and these products were digested with 5U of HpaI (New England Biolabs) for 2h at 37 C. The fragments were purified using Qiaquick PCR columns (Qiagen), analyzed on an ABI 3130xL genetic analyzer (Applied Biosystems) with peak positions identified by using a set of X-rhodamine (ROX)-labeled MapMarker1000 molecular weight standards (BioVentures). The raw capillary electrophoresis data was processed using Attagraph software (Attagene).", "values": [
      {"smiles": "CCC(C)c1ccc(O)cc1", "note": "(stereo unspecified)", "AC50": "5.13 µM (active) and 19.8 µM (active)"},
      {"smiles": "Clc1ccc(C(c2ccc(Cl)cc2)C(Cl)(Cl)Cl)cc1", "AC50": "37.2 µM (active)"},
      {"smiles": "CCCCCOC(=O)c1ccccc1C(=O)OCCCCC", "outcome": "inactive"},
      {"smiles": "C[C@]12C=CC3=C4CCC(=O)C=C4CC[C@H]3[C@@H]1CC[C@@H]2O", "outcome": "inactive"},
      {"smiles": "CCCCOC(=O)c1ccccc1C(=O)OCc1ccccc1", "AC50": "80.4 µM (active)"},
      {"smiles": "Oc1ccc2ccc3cccc4ccc1c2c34", "outcome": "inactive"},
      {"smiles": "O=[N+]([O-])c1ccc(Oc2ccc(Cl)cc2Cl)cc1", "outcome": "inactive"},
      {"smiles": "CC(C)(C)C(O)(CCc1ccc(Cl)cc1)Cn1cncn1", "note": "(stereo unspecified)", "outcome": "inactive"},
      {"smiles": "c1ccc2c(c1)-c1cccc3cccc-2c13", "outcome": "inactive"},
      {"smiles": "CCCCC(CC)COC(=O)c1ccc(C(=O)OCC(CC)CCCC)c(C(=O)OCC(CC)CCCC)c1", "note": "(stereo unspecified)", "AC50": "6.16 µM (active) and 26.5 µM (active)"},
      {"smiles": "Clc1ccc(C(c2ccc(Cl)cc2)C(Cl)Cl)cc1", "AC50": "3.04 µM (active)"}
    ]}
  ]
}
